According to PubChem BioAssay (EPA / NIEHS):
Where a structure was tested more than once in an assay, its records may differ in their call. Calls of active or inactive are those of the source. How the source made its calls: active means hit-call score of the fitted dose curve at least 0.9, where 1 is the maximum; inactive means score below 0.9.

Columns and labels:
[1] = read-out: Interleukin-1 alpha (IL1a), IL1A (gene 3552); experiment: BSK_KF3CT_IL1a: BioMAP Diversity Plus: KF3CT Assay for Interleukin-1 alpha (IL1a) Biomarker Activity (AID 2283070); settings: primary human keratinocytes with fibroblasts; actives raise or lower the signal
Procedure, shortened: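 Primary skin co-culture (keratinocytes, foreskin fibroblasts), 24 h exposure; ELISA for IL-1a; bidirectional curve fit vs DMSO.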

[2] = read-out: TIMP metallopeptidase inhibitor 2 (TIMP2), TIMP2 (gene 7077); experiment: BSK_KF3CT_TIMP2: BioMAP Diversity Plus: KF3CT Assay for TIMP metallopeptidase inhibitor 2 (TIMP2) Biomarker Activity (AID 2283071); settings: primary human keratinocytes with fibroblasts; actives raise or lower the signal
Procedure, shortened: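 Chemicals were dosed onto human skin primary co-cultures of keratinocytes and foreskin fibroblasts, and TIMP-2 was measured by ELISA after 24 hours. Activity in either direction was fitted relative to DMSO.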

[3] = read-out: Transforming growth factor beta 1 (TGFb1), TGFB1 (gene 7040); experiment: BSK_KF3CT_TGFb1: BioMAP Diversity Plus: KF3CT Assay for Transforming growth factor beta 1 (TGFb1) Biomarker Activity (AID 2283072); settings: primary human keratinocytes with fibroblasts; actives raise or lower the signal
Procedure, shortened: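 KF3CT co-culture (keratinocytes + fibroblasts), 24 h exposure → TGF-b1 ELISA → bidirectional fit, DMSO = baseline. Parallel SRB total-protein staining (0.1% SRB, 10% TCA fixation, 560 nm) for cytotoxicity.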

[4] = read-out: C-C motif chemokine 2 (Homo sapiens) (UniProt P13500); experiment: BSK_KF3CT_MCP1: BioMAP Diversity Plus: KF3CT Assay for Monocyte Chemoattractant Protein 1 (MCP1/CCL2) Biomarker Activity (AID 2283073); settings: primary human keratinocytes with fibroblasts; actives raise or lower the signal
Procedure, shortened: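 Biomarker MCP-1 is measured by ELISA in primary human keratinocytes co-cultured with foreskin fibroblasts, 24 h after chemical treatment; DMSO serves as the negative control and activity baseline.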

[5] = read-out: Matrix Metallopeptidase 9 (MMP9), MMP9 (gene 4318); experiment: BSK_KF3CT_MMP9: BioMAP Diversity Plus: KF3CT Assay for Matrix Metallopeptidase 9 (MMP9) Biomarker Activity (AID 2283074); settings: primary human keratinocytes with fibroblasts; actives raise or lower the signal;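 on AC50: MMP9 protein level quantified by ELISA in the co-culture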
Procedure, shortened: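 ELISA read-out of MMP-9 at 24 h post-dosing in a co-culture of human skin keratinocytes and foreskin fibroblasts. Gain or loss of signal was fitted in both directions against DMSO.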

[6] = read-out: urokinase plasminogen activator (uPA), PLAU (gene 5328); experiment: BSK_KF3CT_uPA: BioMAP Diversity Plus: KF3CT Assay for urokinase plasminogen activator (uPA) Biomarker Activity (AID 2283075); settings: primary human keratinocytes with fibroblasts; actives raise or lower the signal
Procedure, shortened: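 Skin co-culture (keratinocytes + foreskin fibroblasts), human primary; 24 h post-dose; uPA by ELISA; gain/loss fit vs DMSO baseline.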

CD40, CD40 (gene 958) [7] = experiment: BSK_LPS_CD40: BioMAP Diversity Plus: LPS Assay for CD40 Biomarker Activity (AID 2283076); settings: primary human HUVEC with PBMC; actives raise or lower the signal
Procedure, shortened: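 Using a multiplexed primary human co-culture (umbilical vein endothelium plus PBMC), CD40 was read by ELISA 24 h after dosing, with cytotoxicity tracked by sulforhodamine B staining of parallel cultures and activity fitted bidirectionally versus DMSO.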

[8] = read-out: Interleukin-8 (IL8), CXCL8 (gene 3576); experiment: BSK_LPS_IL8: BioMAP Diversity Plus: LPS Assay for Interleukin-8 (IL8) Biomarker Activity (AID 2283078); settings: primary human HUVEC with PBMC; actives raise or lower the signal
Procedure, shortened: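 In this LPS system, chemical-treated human umbilical vein endothelium/PBMC co-cultures were harvested at 24 h for IL-8 ELISA.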

[9] = BSK_LPS_SRB: Viability Assessment in the BioMAP Diversity Plus: LPS Assay (AID 2283079); settings: primary human HUVEC with PBMC;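 further: total protein by sulforhodamine B absorbance as a cytotoxicity measure; measured one day after compound addition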
Procedure, shortened: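 Cytotoxicity endpoint in human endothelial–PBMC co-culture: 24 h exposure, then SRB (0.1%) staining, 560 nm read.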

[10] = read-out: Interleukin-1 alpha (IL1a), IL1A (gene 3552); experiment: BSK_LPS_IL1a: BioMAP Diversity Plus: LPS Assay for Interleukin-1 alpha (IL1a) Biomarker Activity (AID 2283080); settings: primary human HUVEC with PBMC; actives raise or lower the signal
Procedure, shortened: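 Primary human HUVEC and PBMC co-culture stimulated with LPS is dosed and harvested at 24 h. Both increases and decreases in ELISA-measured IL-1a are scored relative to DMSO.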

[11] = read-out: Monocyte Chemoattractant Protein-1 (MCP1), CCL2 (gene 6347); experiment: BSK_LPS_MCP1: BioMAP Diversity Plus: LPS Assay for Monocyte Chemoattractant Protein-1 (MCP1) Biomarker Activity (AID 2283081); settings: primary human HUVEC with PBMC; actives raise or lower the signal;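 on AC50: secreted MCP-1 protein quantified by ELISA in culture supernatant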
Procedure, shortened: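 Values derive from bidirectional fitting against DMSO of ELISA-measured MCP-1 in a human primary endothelial and mononuclear cell co-culture, 24 h after chemical addition under LPS activation.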

[12] = BSK_LPS_PGE2: BioMAP Diversity Plus: LPS Assay for Prostaglandin E2 (PGE2) Biomarker Activity (AID 2283082); settings: primary human HUVEC with PBMC; actives raise or lower the signal;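 on AC50: secreted prostaglandin E2 measured by ELISA in LPS-stimulated co-culture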
Procedure, shortened: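 Compounds were added to the LPS co-culture of endothelium and PBMC, and PGE2 was measured by ELISA after 24 h. Responses in either direction were fitted with DMSO as baseline.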

[13] = read-out: Macrophage colony-stimulating factor (MCSF), CSF1 (gene 1435); experiment: BSK_LPS_MCSF: BioMAP Diversity Plus: LPS Assay for Macrophage colony-stimulating factor (MCSF) Biomarker Activity (AID 2283083); settings: primary human HUVEC with PBMC; actives raise or lower the signal
Procedure, shortened: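 Bidirectional fit versus DMSO of ELISA-measured M-CSF in co-cultured human umbilical vein endothelial cells and PBMC, sampled 24 h after dosing.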

[14] = read-out: Tissue Factor, F3 (gene 2152); experiment: BSK_LPS_TissueFactor: BioMAP Diversity Plus: LPS Assay for Tissue Factor Biomarker Activity (AID 2283084); settings: primary human HUVEC with PBMC; actives raise or lower the signal
Procedure, shortened: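 Read-out: CD142 ELISA, 24 h. System: LPS-driven human endothelial/PBMC co-culture. Analysis: up- or down-signal fitted against DMSO.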

[15] = read-out: Tumor necrosis factor (Homo sapiens) (UniProt P01375); experiment: BSK_LPS_TNFa: BioMAP Diversity Plus: LPS Assay for Tumour Necrosis Factor alpha (TNFa) Biomarker Activity (AID 2283085); settings: primary human HUVEC with PBMC; actives raise or lower the signal;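 on AC50: TNFa protein level quantified by ELISA in the co-culture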
Procedure, shortened: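 Cells (umbilical vein endothelium plus peripheral blood mononuclear cells) were dosed with chemical, incubated 24 h, then TNFa was quantified by ELISA; values derive from bidirectional fitting with DMSO as baseline.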

CD40, CD40 (gene 958) [16] = experiment: BSK_SAg_CD40: BioMAP Diversity Plus: SAg Assay for CD40 Biomarker Activity (AID 2283088); settings: primary human HUVEC with PBMC; actives raise or lower the signal
Procedure, shortened: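 Endpoint derived by fitting increases or decreases versus DMSO controls. CD40 is detected by fluorescence ELISA in a human vascular co-culture of endothelium and PBMC at 24 h.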

CD69, CD69 (gene 969) = experiment: BSK_SAg_CD69: BioMAP Diversity Plus: SAg Assay for CD69 Biomarker Activity (AID 2283089); settings: primary human HUVEC with PBMC; actives raise or lower the signal;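 on AC50: cell surface CD69 protein quantified by ELISA with fluorescence detection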
Procedure, shortened: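 Primary human vascular co-culture (umbilical vein endothelium with peripheral blood mononuclear cells) exposed to test chemical for 24 h. CD69 levels quantified by fluorescence ELISA; DMSO served as negative control for bidirectional fitting.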

[17] = read-out: E-selectin (Homo sapiens) (UniProt P16581); experiment: BSK_LPS_Eselectin: BioMAP Diversity Plus: LPS Assay for Eselectin Biomarker Activity (AID 2283077); settings: primary human HUVEC with PBMC; actives raise or lower the signal
Procedure, shortened: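 Dose chemical onto LPS-driven HUVEC/PBMC co-culture; after 24 h, run ELISA for E-selectin; fit up- and down-going responses relative to DMSO control.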

CD38, CD38 (gene 952) = experiment: BSK_SAg_CD38: BioMAP Diversity Plus: SAg Assay for CD38 Biomarker Activity (AID 2283087); settings: primary human HUVEC with PBMC; actives raise or lower the signal
Procedure, shortened: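 CD38 quantified by ELISA (fluorescence) in a superantigen-activated endothelial cell–PBMC co-culture at 24 h post-dose. Activity fitted in both directions relative to DMSO; parallel SRB and Alamar Blue cytotoxicity read-outs.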

[18] = read-out: Vascular cell adhesion molecule 1 (VCAM1), VCAM1 (gene 7412); experiment: BSK_LPS_VCAM1: BioMAP Diversity Plus: LPS Assay for Vascular cell adhesion molecule 1 (VCAM1) Biomarker Activity (AID 2283086); settings: primary human HUVEC with PBMC; actives raise or lower the signal
Procedure, shortened: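 Cells are dosed in an LPS-stimulated endothelial/mononuclear co-culture and, after 24 h, VCAM-1 is quantified by ELISA. Activity in either direction is fitted relative to the DMSO negative control.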

Measured: AC50

Tumor necrosis factor (Homo sapiens), sequence (P01375 whole entry, looked up): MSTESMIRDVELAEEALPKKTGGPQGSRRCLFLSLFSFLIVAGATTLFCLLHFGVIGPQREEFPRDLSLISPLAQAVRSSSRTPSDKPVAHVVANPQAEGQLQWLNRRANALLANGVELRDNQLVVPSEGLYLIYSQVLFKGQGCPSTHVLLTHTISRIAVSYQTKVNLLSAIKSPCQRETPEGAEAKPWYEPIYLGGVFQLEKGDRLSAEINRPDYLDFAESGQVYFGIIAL
E-selectin (Homo sapiens), sequence (P16581 whole entry, looked up): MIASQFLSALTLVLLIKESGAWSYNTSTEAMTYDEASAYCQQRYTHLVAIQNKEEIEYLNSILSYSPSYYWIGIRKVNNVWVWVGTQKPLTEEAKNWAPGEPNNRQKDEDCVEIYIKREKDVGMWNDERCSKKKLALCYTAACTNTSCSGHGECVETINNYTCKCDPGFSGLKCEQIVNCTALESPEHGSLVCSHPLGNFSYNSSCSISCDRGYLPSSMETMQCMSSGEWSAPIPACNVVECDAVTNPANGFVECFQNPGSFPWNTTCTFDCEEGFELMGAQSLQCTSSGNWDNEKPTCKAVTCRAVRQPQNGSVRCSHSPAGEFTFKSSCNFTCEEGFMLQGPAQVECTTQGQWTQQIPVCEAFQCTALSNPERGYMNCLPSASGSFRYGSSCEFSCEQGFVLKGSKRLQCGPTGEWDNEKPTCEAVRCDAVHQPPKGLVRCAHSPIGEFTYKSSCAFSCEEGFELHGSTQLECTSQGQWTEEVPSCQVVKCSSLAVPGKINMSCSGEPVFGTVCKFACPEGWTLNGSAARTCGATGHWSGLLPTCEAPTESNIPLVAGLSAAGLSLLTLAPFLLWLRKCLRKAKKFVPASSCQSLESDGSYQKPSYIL

C=CC(=O)OCCCCCCCC(C)C
inactive: [1] | [2] | [3] | [4] | [5] | [6] | CD40, CD40 (gene 958) [7] | [8] | [9] | [10] | [11] | [12] | [13] | [14] | [15] | CD40, CD40 (gene 958) [16] | CD69, CD69 (gene 969)

CC(C)C(=O)OCCc1ccccc1
inactive: [1] | [2] | [4] | [5] | [6] | CD40, CD40 (gene 958) [7] | [17] | [8] | [9] | [10] | [11] | [12] | [13] | [14] | [15] | CD40, CD40 (gene 958) [16] | CD69, CD69 (gene 969)

Oc1c(Cl)cc(Cl)c(Cl)c1Cl
active: [3] 20 µM | [4] 20 µM | [5] 20 µM | CD40, CD40 (gene 958) [7] 20 µM | [9] 20 µM | [11] 31.5 µM | [13] 26 µM | [14] 20 µM | CD40, CD40 (gene 958) [16] 20 µM | CD69, CD69 (gene 969) 27.8 µM
inactive: [1] | [6] | [8] | [10] | [12] | [15]

CC/C=C\CCOC(=O)c1ccccc1O
active: [1] 30.2 µM | [3] 14.5 µM | [6] 29.8 µM | CD40, CD40 (gene 958) [7] 36.2 µM | [17] 38.1 µM | [8] 33.5 µM | [9] 30.7 µM | [10] 29.6 µM | [11] 32.8 µM | [13] 33 µM | [14] 33 µM | [15] 31.5 µM | CD40, CD40 (gene 958) [16] 33.6 µM | CD69, CD69 (gene 969) 20 µM
inactive: [4] | [5] | [12]

CC/C=C\C/C=C\C/C=C\CCCCCCCC(=O)OC
active: [1] 12.2 µM | [3] 6.41 µM | [4] 5.29 µM | [5] 12.2 µM | [6] 20 µM | CD40, CD40 (gene 958) [7] 20 µM | [8] 29 µM | [9] 27.8 µM | [10] 13.9 µM | [11] 30.6 µM | [12] 5.75 µM | [13] 17.5 µM | [14] 12.6 µM | [15] 13.7 µM | CD38, CD38 (gene 952) 15.1 µM | CD40, CD40 (gene 958) [16] 14.8 µM | CD69, CD69 (gene 969) 21.6 µM

CCCC(C)C(=O)OCC (centres undefined)
inactive: [1] | [4] | [5] | [6] | CD40, CD40 (gene 958) [7] | [17] | [8] | [9] | [10] | [11] | [12] | [13] | [14] | [15] | CD40, CD40 (gene 958) [16] | CD69, CD69 (gene 969)

CCCCCCCCCCCC(=O)N(C)CC(=O)O
inactive: [1] | [4] | [5] | [6] | CD40, CD40 (gene 958) [7] | [8] | [9] | [10] | [11] | [12] | [13] | [14] | [15] | [18] | CD38, CD38 (gene 952) | CD40, CD40 (gene 958) [16] | CD69, CD69 (gene 969)
active: [12] 5.24 µM | [13] 5.86 µM
